Assay outcomes (PubChem)
HCV inhibitor = blocks hepatitis C virus; actives 3.4% (n = 340,000); AID 651820; Huh7.5.1 HCVcc-Cre infection, luciferase reporter, 44 h; Potency, µM (highest dose often 41.8 µM), without a hit: at the top dose activity change, negative = inhibition, actives largely listed as inhibitors; also: potency is read from the fitted curve at half-maximal effect
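A cell-based infection assay in which seeded cells (1,000 per well) receive test compound after 4 h, are inoculated with HCVcc-Cre at approximately 0.5 moi, and are incubated 44 h before luminescence detection.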
Pf growth 48h = inhibits P. falciparum growth in the first generation, 48 h; actives 5.9% (n = 310,000); Potency, µM (top dose mostly 28.7 µM), inactives show top-dose activity change, negative = inhibition, actives largely listed as inhibitors; P. falciparum luciferase growth in erythrocytes, 48 h; also: potency is read from the fitted curve at half-maximal effect
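Luciferase-expressing parasites in RBCs, 2% Hct / 0.1% parasitemia final; RPMI 1640 + 0.5% Albumax; 37 C, 5% CO2, one generation; luminescence read-out, lower signal = inhibition.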
Pf growth 96h = P. falciparum growth inhibition at 96 hour, primary screen for plastid delayed-death inhibitors; P. falciparum luciferase reporter growth, 96 h; Potency, µM (series often up to 28.7 µM), without a hit: top-dose activity change, negative = inhibition, most hits filed as inhibitors; actives 6.9% (n = 320,000); AID 504834; also: potency is read from the fitted curve at half-maximal effect
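Two parasite generations (96 h, 37 C, 5% CO2) of compound exposure in infected erythrocytes (0.05% parasitemia, 2% hematocrit). Luciferase-reporter P. falciparum; decreased luminescence indicates inhibited growth, aimed at apicoplast-acting delayed death.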
MARV entry inh = inhibitors of Marburg virus binding or cell entry | Marburg virus pseudotyped entry inhibition, cell reporter | Potency, µM (titrated, usually from 37.8 µM), for the others: at the top dose activity change, negative = inhibition, usual class: inhibitors | actives 1.8% (n = 300,000) | AID 540276; calls by dose curve; tested in HEK293 cells; also: potency is read from the fitted curve at half-maximal effect
HCMV antiviral = human cytomegalovirus inhibition; actives 4.5% (n = 410,000); HFF cells, HCMV-luciferase reporter, 72 h; hits give low values; activity change, negative = inhibition, % at 57.5 µM; AID 1259415; in the data active = activity change below about -60%; inconclusive = no clear call, values can overlap the other calls; inactive = above about -39%
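Two-dose cell screen: HFF monolayers treated with compounds and infected with luciferase-expressing HCMV at 1 PFU/cell, 72 h at 37C, then lysed for luciferase measurement.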
Lassa entry inh = Lassa virus entry inhibition | AID 540256 | actives 1.2% (n = 300,000) | Lassa virus pseudotype entry inhibition, cell reporter | Potency, µM (series often up to 37.9 µM), for inactives: at the top dose activity change, negative = inhibition, usual class: inhibitors; calls by dose curve; tested in HEK293 cells; also: potency is read from the fitted curve at half-maximal effect; nearly all actives have a fitted effect of over 50% in size
* hit, by the source's call; u = inconclusive; x = no result given; [ ] = remark or other dose. A selection: hits, their analogues and other compounds. The true share with any hit is near 14%. Unless noted, calls follow the shape of the dose curve; as a rule, active = well fitted inhibition curve with a large enough effect; inconclusive = small, poorly fitted or top-dose-only effect, or another doubt; inactive = no such curve, though single readings can be large or run the other way. % is scaled to controls: 0 for no effect and ±100 for the full control effect.

SMILES	HCV inhibitor	Pf growth 48h	Pf growth 96h	MARV entry inh	HCMV antiviral	Lassa entry inh
Cc1cccc(NC(=O)C(NS(=O)(=O)c2ccc3c(c2)CCC(=O)N3)c2ccccc2)n1 (stereo not drawn)	-3%	-5%	10µM*	8%	1	-1%
CC(C)c1ccc(NC(=O)CSC2=Nc3ccccc3C3=NC(CC(=O)NCCc4ccccc4)C(=O)N23)cc1 (stereo not drawn)	x	x	x	x	-14	-29%[46.1 µM]
CCCCn1c(N)c(N(CC(C)C)C(=O)C2CCN(c3ncnc4sc(C)c(C)c34)CC2)c(=O)[nH]c1=O	u	5.2µM*	2.9µM*	2%	u	-7%[46.1 µM]
O=C(Nc1ncccn1)C1c2ccccc2Oc2ccccc21	19%	14%	1%	22%	-21	10%
Cc1csc(NC(=O)c2oc3ccccc3c2C)n1	u	56%	14%	u	88	u
COc1ccc(CNC(=O)c2cc3oc4ccccc4c3n2C)cc1OC	x	x	x	5µM*	u	x
CCOC(=O)c1oc2cccc(OCC(O)CNC(C)C)c2c1C (stereo not drawn)	u	9.3µM*	1.3µM*	u	0	3%
N#Cc1nc(-c2ccccc2F)oc1NCCN1CCOCC1	-5%	x	9.3µM*	x	19	x
CC(O)C(N)C(=O)O (stereo not drawn)	x	-9%	0%	x	x	x
Cc1ccc(N2CC(NC(=O)c3cccc(Cl)c3)CC2=O)cc1C (stereo not drawn)	x	x	x	x	-7	-20%[46.1 µM]
Cc1c(OC(C)C(=O)NCc2ccccn2)ccc2c3c(c(=O)oc12)CCCC3 (stereo not drawn)	u	u	1.7µM*	x	-20	x
Cc1cccc(CSc2nn3c(=O)c(C)nnc3s2)c1	3%	10µM*	u	21%	15	-9%
COc1cc(OC)c2c(=O)cc(-c3ccccc3)oc2c1	u	132%	174%	x	120	x
C/C(Cl)=C/Cn1c(SCc2ccc(Cl)cc2)nc2c1c(=O)[nH]c(=O)n2C	12%	u	x	u	30	4%
O=C(Nc1ccc(N2CCCC2)c(Cl)c1)c1ccc2c(c1)OCCO2	u	x	x	u	-4	u
CC(C)(C)Nc1ncnc2sc(-c3ccccc3)cc12	u	-23%	u	x	-73*	x
Cc1ccc(S(=O)(=O)N2C[C@]3(O)C[C@@H]4C(=O)N(c5ccccc5)C(=O)[C@@H]4C[C@]3(OC(=O)NCc3ccccc3)C2)cc1	x	x	x	x	6	x
COc1ccc(-c2c(C#Cc3ccsc3)c3cc(-c4cccc5[nH]ccc45)ccc3n2C)cc1	u	1.3µM*	2.3µM*	x	0	x
CCN(Cc1ccccc1)C(=O)C1CCN(S(=O)(=O)c2ccc3c(c2)CCCN3C(C)=O)CC1	x	x	x	x	-39	3%[46.1 µM]
CC1(C)CC(CCC(=O)Nc2ccc(S(N)(=O)=O)cc2)C(=O)O1 (stereo not drawn)	15%	19%	15%	10%	29	2%
COc1ccc(CNC(=O)C(=O)NCC(c2ccco2)S(=O)(=O)c2ccc(Cl)cc2)cc1 (stereo not drawn)	x	x	x	x	3	-29%[46.1 µM]
O=C(NCc1ccco1)c1cc(-c2ccccc2)nc2ccccc12	u	u	121%	u	-20	11%
Cc1nnc(N2CCC(C(=O)N3CCCCCC3)CC2)c2nn(-c3ccc(Cl)cc3)c(C)c12	8.9µM*	u	-14%	x	0	x
Cc1c(OC(C)C(=O)NCc2ccncc2)ccc2c3c(c(=O)oc12)CCC3 (stereo not drawn)	u	u	9.3µM*	x	-31	x
CCc1cc2c(=O)c(-c3nc4ccccc4[nH]3)coc2c(CN2CCCCC2C)c1O (stereo not drawn)	u	1.5µM*	0.74µM*	x	-23	x
SMILES	HCV inhibitor	Pf growth 48h	Pf growth 96h	MARV entry inh	HCMV antiviral	Lassa entry inh
CC(C)c1noc(-c2ccccc2OCC(=O)Nc2ccc([N+](=O)[O-])cc2)n1	x	x	x	5%[46.1 µM]	9	15%[46.1 µM]
Cc1ccc(S(=O)(=O)CC(=O)Nc2ccccn2)cc1	5%	26%	30%	-20%[46.1 µM]	-63*	1%[46.1 µM]
O=c1[nH]c(C(F)(F)C(F)(F)C(F)(F)F)no1	29%	x	x	20%	8	11%
CC[C@H](OC(C)=O)C(C[C@H](C)N(C)C)(c1ccccc1)c1ccccc1	u	x	x	x	-86*	x
COc1ccc(CNCCC(c2ccc(C)cc2)c2ccco2)cc1 (stereo not drawn)	x	x	x	28µM*	-78*	-20%[46.1 µM]
CCOC(=O)C1=C(C)N=C2SC(C(=O)OC)=CC(=O)N2C1c1cccc(OC)c1 (stereo not drawn)	10%	7.4µM*	-16%	-13%	41	-4%
CN1CCN(c2ccc(C(F)(F)F)cc2NC(=O)c2ccco2)CC1	-17%	23%	u	10µM*	50	1%[46.1 µM]
N#Cc1c2ccc(OCC(N)=O)cc2n2ccccc12	13µM*	51%	36%	x	-14	x
Cc1cccc(S(=O)(=O)NC(=O)C2(C)CCN2C(=O)Cc2ccc(Cl)cc2Cl)c1 (stereo not drawn)	x	x	x	x	10	x
COc1ccc(C2CC(=O)Oc3c(C(CCN4CCCC(C)C4)c4ccc(N(C)C)cc4)c(OC)cc(OC)c32)cc1 (stereo not drawn)	-3%	u	u	x	-3	x
OC(CNC1CCCCCC1)COc1cccc2ccccc12 (stereo not drawn)	u	1.7µM*	2.1µM*	u	-25	u
Cc1cccc(C(=O)Nc2nnc(S(=O)(=O)N(C)Cc3ccc(Cl)cc3)s2)c1	x	x	x	x	u	26%[46.1 µM]
CCCN(CC(=O)Nc1ccccc1C)C(=O)c1cc2ccccc2oc1=O	x	x	x	x	-37	x
O=C(CSc1nnc(-c2ccc(Br)cc2)o1)N1CCN(C(=O)c2ccco2)CC1	u	u	u	-3%	-25	u
CCOP(=O)(c1ccccc1)C(O)c1ccc([N+](=O)[O-])cc1 (stereo not drawn)	-4%	-13%	362%	-1%	104	u
CC1=CC(C)(C)Nc2ccc(OC(=O)CCN3C(=O)c4ccccc4C3=O)cc21	u	13µM*	6%	u	-100*	u
Cc1cc(/C=N/NC(N)=S)c(C)n1-c1cccc(Cl)c1	-22%	-26%	51%[5.75 µM]	u	-65*	u
CCc1ccc(NC(=O)COc2ccc(/C=C(/C#N)c3nc4ccccc4[nH]3)cc2OC)cc1	u	2.6µM*	u	u	-1	u
CCNC(=S)N(CCc1ccccc1C)Cc1cc2cc(OC)c(OC)cc2[nH]c1=O	-2%	u	u	6%	-11	-4%
COc1cc(C(=O)N2CCC(N3CCN(C)CC3)CC2)ccc1Nc1ncc2c(n1)N(C)c1ccccc1C(=O)N2C	x	x	x	x	-73*	x
CCC1=C(c2ccc(C)cc2)S(=O)(=O)N=C1N1CCC(C(=O)NCCc2cccc(OC)c2)CC1	x	x	x	u	-6	x
